# Inconclusive results are not listed. Calls of active or inactive are those of the source. The call rests on the fitted dose curve; in most records, active means well fitted activation curve with a large enough effect; inconclusive means small, poorly fitted or top-dose-only effect; inactive means flat fitted curve, though single readings scatter.
# Assay: Cellular Toxicity (caspase-3) H-4-II-E (AID 663);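 further: cells exposed to compound for 16 hr before readout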
# Details: H-4-II-E rat hepatoma, scaled: DMSO 0%, 100 µM tamoxifen 100%; series mostly up to 92.2 µM; caspase-3 activation: at the top concentration
# How it was run: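 Caspase 3/7 activation measured by luminescent aminoluciferin substrate cleavage after 16 hr compound treatment of H-4-II-E cells in complete medium. Increase normalized between DMSO (basal) and 100 uM tamoxifen (100%); Hill-equation AC50 from concentration-response.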
Compound,outcome,caspase-3 activation
O=C(O)COc1ccc(Cl)cc1Cl,inactive,
ClC1=C(Cl)C2(Cl)C3C4C=CC(C4)C3C1(Cl)C2(Cl)Cl (stereo not given),,9.19% (inactive)
O=S1OCC2C(CO1)C1(Cl)C(Cl)=C(Cl)C2(Cl)C1(Cl)Cl (stereo not given),,24.3% (inactive)
c1ccc(N=Nc2ccccc2)cc1,,1.87% (inactive)
CCOCN(C(=O)CCl)c1c(C)cccc1CC,,2.87% (inactive)
CNC(=O)O/N=C/C(C)(C)SC,,-0.0377% (inactive)
CCNc1nc(Cl)nc(NC(C)C)n1,,-0.312% (inactive)
C=CCc1ccc(OC)cc1,,-0.334% (inactive)
ClC1=C(Cl)C2(Cl)C3C(Cl)C=CC3C1(Cl)C2(Cl)Cl (stereo not given),,-0.916% (inactive)
ClC1=C(Cl)C2(Cl)C3C4CC(C5OC45)C3C1(Cl)C2(Cl)Cl (stereo not given),,0.0347% (inactive)
ClC(Cl)=C(c1ccc(Cl)cc1)c1ccc(Cl)cc1,inactive,
CCc1cccc(CC)c1N(COC)C(=O)CCl,,-1.23% (inactive)
C/C=C/c1ccc2c(c1)OCO2,,0.953% (inactive)
C=CCc1ccc2c(c1)OCO2,,-0.207% (inactive)
COP(=S)(OC)Oc1ccc([N+](=O)[O-])cc1,,0.341% (inactive)

# — PubChem BioAssay (NCATS)
